# Screening data from PubChem.
# Pf growth 96h: Primary qHTS for delayed death inhibitors of the malarial parasite plastid, 96 hour incubation | P. falciparum luciferase reporter growth, 96 h | Potency, µM (titrated, usually from 28.7 µM), inactives show at the highest dose activity change, negative = inhibition, most hits filed as inhibitors | 320,000 compounds, 6.9% hits | AID 504834, 2011; note: % is set by controls: 0 for no effect and ±100 for the full control effect
#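 Two-generation exposure (96 h) targets delayed-death phenotype. Reporter parasites carrying integrated firefly luciferase, in red cells at 2% hematocrit and 0.05% parasitemia final, kept at 37 C, 5% CO2; luminescence loss indicates inhibition.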
# Sm TGR block: qHTS Assay for the Inhibitors of Schistosoma Mansoni Peroxiredoxins | Schistosoma mansoni thioredoxin glutathione reductase (TGR), Q962Y6 | purified TGR, DTNB reduction, TNB absorbance 405 nm | Potency, µM (top dose mostly 114 µM), inactives show at the highest dose activity change, negative = inhibition, usual class: inhibitors | 360,000 compounds, 3% hits; note: % is set by controls: 0 for no effect and ±100 for the full control effect; nearly all actives have a fitted effect of over 60% in size
#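 TGR 20 nM + NADPH 100 uM (dispensed conc.), cpd preinc 15 min RT; start with NADPH (500 uM addition) then DTNB (15 mM addition). Kinetic TNB absorbance, 405 nm filter. Four-parameter Hill fit across titration.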
# NS1 inh: qHTS Assay for Inhibitors of Influenza NS1 Protein Function | Potency, µM (titrated, usually from 46.1 µM), for the others: at the highest dose activity, positive = more growth | 270,000 compounds, 0.4% hits | AID 2326, 2010; calls by dose curve; note: actives are rising curves; nearly all actives have a fitted effect of over 50% in size
#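 OD600 was taken as the measure of yeast growth restored by compound in an NS1-expressing S. cerevisiae strain. Cells had been washed out of glucose medium and diluted 1:100 into galactose -URA medium, pH 6.0.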
# AMA1 RON2 block: qHTS for Inhibitors of AMA1-RON; Towards Development of Antimalarial Drug Lead: Primary Screen. 360,000 compounds, 0.2% hits. AlphaScreen AMA1-biotinylated RON2 peptide binding. AID 720542, 2013. Plasmodium falciparum AMA1 (3D7) - RON2 peptide interaction. Potency, µM (top dose mostly 58.2 µM), for the others: at the top dose activity change, negative = inhibition, hits mostly inhibitors;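 note: 0% = vehicle wells and -100% = peptide control; nearly all actives have a fitted effect of over 45% in size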
#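 AMA1 (3D7) with his tag at 25 nM final met compounds first, then biotinylated RON2 peptide at 25 nM; detection used donor plus acceptor beads, 10 µg/mL apiece, read by AlphaScreen after 30 min at room temperature.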
# Pf growth 48h: Primary qHTS for delayed death inhibitors of the malarial parasite plastid, 48 hour incubation. P. falciparum luciferase growth in erythrocytes, 48 h. Potency, µM (titrated, usually from 28.7 µM), for the others: top-dose activity change, negative = inhibition, hits mostly inhibitors. 310,000 compounds, 5.9% hits. AID 504832, 2011; note: % is set by controls: 0 for no effect and ±100 for the full control effect
#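 Compounds are pin-transferred into medium, infected erythrocytes (2% hematocrit, 0.1% parasitemia final) are added, and plates sit one parasite generation at 37 C in 5% CO2. Detection reagent is then added and luminescence measured.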
# The depositor's hits bear a star; ? = inconclusive; nt = no result given; [ ] = dose if it differs, or a comment. Only some compounds are listed: those with a hit (about 11% of all), similar ones and a draw of the others. Unless noted, calls come from the whole dose curve; as a rule, active = well fitted curve in the direction sought with a large enough effect; inconclusive = small, poorly fitted or top-dose-only effect, or another doubt; inactive = no such curve, though single readings can be large; an effect the other way counts as inactive or inconclusive. Potency is the fitted concentration of half-maximal effect.
SMILES,Pf growth 96h,Sm TGR block,NS1 inh,AMA1 RON2 block,Pf growth 48h
CCOc1ccccc1-n1c(SCC(N)=O)nnc1-c1cccnc1,11.7µM*,11.9%,0.8%,5.4%,-6.1%
c1ccc2c(c1)NC(c1ccncc1)n1c-2nc2ccccc21 (centres undefined),-21.8%,8.5%,-13.3%,-9.5%,2.62µM*
Cc1ccc(O)c(NC(=O)c2onc(C)c2Cl)c1,-8.4%,-4.7%,-9.4%,-17.7%,11.7µM*
CC(C)CC(=O)Nc1ccc2c(c1)nc(CCN1CCCCC1)n2C,13.1µM*,5.5%,1.6%,-8.5%,?
Cn1c(O)c(/C=C2\N=c3ccccc3=C2CCNC(=S)NC2CC2)c(=O)n(C)c1=O,-4.7%,5.62µM*,-2.8%,-8.4%,-4.9%
O=C(Nc1ccc(C(O)(C(F)(F)F)C(F)(F)F)cc1)c1ccc(Cl)c([N+](=O)[O-])c1,10.4µM*,-9.1%,-48.7%,12.4%[11.6 µM],11.7µM*
CCOC(=O)C1CCN(C(=O)C(C)N(c2ccc(Oc3ccccc3)cc2)S(C)(=O)=O)CC1 (centres undefined),?,0.6%,-8.2%,-7.4%,?
O=C(N/N=C\c1c(O)ccc2ccccc12)c1ccc(O)cc1,65.4%,-9.3%,6.1%,126.2%,?
COc1ccc(NC(=S)N2CCc3ccccc3C2)cc1OC,0.4%,-10.8%,nt,-10.0%,17.6%
Cc1ccc(C(=O)NCCC2=CCCCC2)cc1S(=O)(=O)N1CCOCC1,?,-2.4%,nt,-5.5%,11.7µM*
COc1ccc(-c2csc(NC(=O)Cc3ccccc3F)n2)cc1OC,?,-7.4%,4.6%,-20.3%,-11.8%
O=C1C(Cl)=C(N2CCCCC2)C(=O)C(Cl)=C1c1cnc(N2CCCCC2)s1,-6.4%,0.251µM*,0.4%,8.91µM*,10.4µM*
CCOc1ccccc1N=C1SC(CC(=O)Nc2ccc(OC)cc2OC)C(=O)N1CCC1=CCCCC1 (centres undefined),4.15µM*,-7.9%,4.8%,-13.7%,?
CCO[C@@H]1OC(C(=O)N2CCN(Cc3ccccc3)CC2)=C[C@H](C2CC2)[C@H]1CCCO,?,-28.4%,0.4%,-0.3%,?
COc1ccc(-c2cn3nc(N4CCC(C(=O)Nc5ccc(C)cc5)CC4)sc3n2)cc1,nt,2.3%,nt,nt,nt
O=C1CSC(c2ccc3c(c2)OCO3)N1c1ccc(Oc2ccccc2)cc1 (centres undefined),0.0%,31.6µM*,24.7%,-17.2%,?
CCOC(=O)/C=C1\CN(C(C)c2ccccc2)S(=O)(=O)c2ccccc21 (centres undefined),-25.8%,28.2µM*,5.2%,-3.5%,-3.2%
Cc1ccc2cc(CN(C(=O)c3cccnc3)C(C)C)c(=O)[nH]c2c1,?,7.1%,-6.2%,-7.0%,11.7µM*
O=C(NCc1ccco1)c1ccc(Cl)c(S(=O)(=O)N2CCOCC2)c1,nt,-13.7%,1.4%,-5.0%,2.33µM*
CCOC(=O)C1(CCOc2ccccc2)CCN(Cc2ccc(O)c(OC)c2)CC1,-24.3%,?,6.9%,-5.5%,11.7µM*
CC(C)n1cc([C@@H]2C[C@H]3CN(Cc4cccc(Cl)c4)C(=O)[C@]34CCCN24)cn1,?,3.8%[57.1 µM],9.4%,-4.5%,?
Cc1ccc(/C=C/C(=O)Nc2nnc(C)s2)o1,-25.7%,?,-0.1%,23.2%,64.2%
COc1ccc(NC(=O)NC(c2ccccc2)c2ccccc2)c(OC)c1,-0.4%,-0.4%,-5.2%,-6.7%,7.2%
COc1cnc(-c2ccccn2)nc1Sc1ccccc1,?,6.4%,nt,84.9%,13.1µM*
CC(=O)c1cccc(NC(=O)C(CC(C)C)NC(=O)C2CCCCC2)c1 (centres undefined),-3.8%,-16.2%,nt,1.8%,5.86µM*
SMILES,Pf growth 96h,Sm TGR block,NS1 inh,AMA1 RON2 block,Pf growth 48h
CCc1cc(=O)oc2c(CN3CCCC3)c(O)c(Cl)cc12,nt,-22.7%,4.2%,18.5%,17.0%
O=C(COc1ccc(Br)cc1)c1ccc2c(c1)CCCC2,8.28µM*,44.6%,8.0%,73.0%,33.1%
CC(NC(=O)c1ccc(CSc2nc3ccncc3n2Cc2ccc(F)cc2)cc1)c1ccccc1 (centres undefined),nt,-6.1%,nt,nt,nt
CCSc1ccc(C(=O)Nc2cccc(C)n2)cc1[N+](=O)[O-],2.3%,3.8%,1.9%,-0.9%,63.8%
CNc1cncc(-c2cccc(C(=O)NC3CC3)c2)n1,nt,nt,nt,3.8%,nt
COc1ccc(CNCC(O)(c2ccc(F)cc2)c2ccc(F)cc2)cc1OC,2.94µM*,-2.6%,-2.1%,9.1%,4.15µM*
COCCn1c(SCC(=O)Nc2ccc(Br)cc2)nc2c([nH]c3ccccc32)c1=O,nt,8.2%,nt,nt,nt
Cc1ccc2[nH]c(=O)c(CN(Cc3ccco3)C(=O)N3CCOCC3)cc2c1,?,?,-2.8%,-7.4%,-2.0%
O=C(CCl)Nc1cccc(Oc2cnccn2)c1,3.7µM*,11.2µM*,2.1%,3.8%,nt
Cn1c(C(=O)NCc2ccc3c(c2)OCO3)cc2sccc21,nt,11.8%[11.4 µM],-2.3%,-18.9%,nt
CCc1cc2c(-c3ccccc3)cc(=O)oc2cc1OCC(=O)NCC1CCC(C(=O)O)CC1 (centres undefined),?,5.1%,3.7%,25.1%,2.4%
CC(C)CCNC(=O)c1ccc2c(c1)NC(=O)C(CS(=O)(=O)Cc1cccc(Br)c1)N2 (centres undefined),nt,50.1µM*,nt,nt,nt
C[C@@H](C(=O)NCc1ccccc1)[C@H]1C[C@]1(C)[C@H](NC(=O)OCc1ccccc1)c1ccccc1,?,-22.7%,16.7%,6.6%,-18.4%
COCCn1c(C)cc(C(=O)CN2C(=O)NC3(CCCCCCC3)C2=O)c1C,nt,0.0%,-1.2%,-6.9%,20.7%
Cc1cc(C)n(-c2ccc(NC(=O)C3CCN(Cc4cc(C)c(C)o4)CC3)cc2)n1,-1.6%,?,3.1%,3.4%,?
Cc1cc(C)n(-c2nc3ccccc3c(=O)n2OCC(=O)Nc2c(C)cccc2C)n1,13.1µM*,-16.7%,-8.0%,3.3%,?
Cc1cc(C(=O)Nc2ncc(C)s2)c2ccccc2n1,6.7%,2.8%,nt,31.6%,50.6%
CC(=O)N1CCCc2cc(S(=O)(=O)N3CCC(C(=O)NCc4ccccc4)CC3)ccc21,nt,9.6%,nt,nt,nt
Cc1ccc(CNC(=O)c2c(Nc3c(C)cccc3C)sc(C(=O)c3ccccc3)c2N)cc1,nt,-35.1%,nt,nt,nt
CCC(=O)Nc1cccc(NC(=S)NC(=O)c2cccc(C)c2)c1,145.1%,39.8µM*,-11.7%,59.9%,180.3%
CCC(=O)N1CCC(NC(=O)Nc2ccc(OC(F)(F)F)cc2)CC1,-7.0%,3.0%,nt,-0.1%,?
Cc1ccc(-c2cc(C(F)F)n3ncc(C(=O)N4CCC5(CC4)OCCO5)c3n2)cc1,?,-1.4%,-4.5%,-0.6%,nt
